We go through 7 compounds from PubChem BioAssay (Tox21).

A short description of test [1]: qHTS assay to test for compound auto fluorescence at 535 nm (green) in HEK293 cells (AID 720680). For orientation: In qHTS, concentration-response curves come from the screen itself.
Test [2] in a line: qHTS assay to test for compound auto fluorescence at 460 nm (blue) in HEK293 cell free culture (AID 720681). The essentials: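 Compounds were added to cell-free DMEM with 10% FBS and fluorescence read directly. The blue channel used 405 nm excitation and 460 nm emission, with triamterene as the reference fluorophore.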
Test [3] in a line: qHTS assay to test for compound auto fluorescence at 535 nm (green) in HEK293 cell free culture (AID 720682). In outline: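 DMEM + 10% FBS, cell-free; cpd or DMSO pinned in; Ex485/Em535 read; output as fluorescein-equivalent signal.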
The nature of test [4]: qHTS assay to test for compound auto fluorescence at 590 nm (red) in HEK293 cell free culture (AID 720683). The essentials: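 Cell-free wells of DMEM with 10% FBS received compound, and intrinsic fluorescence was read at excitation/emission 540/590 nm. Values expressed as equivalence to Rose Bengal sodium.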
Test [5] can be described thus: qHTS assay to test for compound auto fluorescence at 590 nm (red) in HepG2 cell free culture (AID 720684). The essentials: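 Compound was pinned into wells holding MEM with 10% FBS and no cells, and red fluorescence was read at Ex/Em 540/590 nm. Signal is expressed as auto fluorescence equivalency relative to Rose Bengal sodium.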
Test [6] can be described thus: qHTS assay to test for compound auto fluorescence at 460 nm (blue) in HepG2 cell free culture (AID 720685). The essentials: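 Compound (23 nL) or DMSO pinned into cell-free MEM with 10% FBS; blue fluorescence read at 405/460 nm excitation/emission, expressed as auto-fluorescence equivalency to triamterene.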
The nature of test [7]: qHTS assay to test for compound auto fluorescence at 535 nm (green) in HepG2 cell free culture (AID 720686).
Test [8] in a line: qHTS assay to test for compound auto fluorescence at 460 nm (blue) in HepG2 cells (AID 720687). The essentials:
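HepG2 cells in MEM with 10% FBS, attached overnight at 37 C, were exposed to compound or DMSO for 1 hr at 37 C, 5% CO2. Blue fluorescence was read at 405/460 nm, with triamterene as reference fluorophore.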

Test [9] has as its target Glucocorticoid receptor (Homo sapiens) (UniProt P04150). Briefly: qHTS assay to identify small molecule agonists of the glucocorticoid receptor (GR) signaling pathway (AID 720691; active means well fitted activation curve with a large enough effect in the signal ratio in the repeat runs, not every such curve was filed as active; the % refers to the signal ratio). The settings on record: GR-bla HeLa, beta-lactamase reporter ratio, 18 h; activation: at 62.4 µM (top of the series). The essentials: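 Beta-lactamase reporter activity, read as fluorescence intensity, was measured in GR-bla HeLa cells exposed to compounds for 18 h at 37 C and then loaded with LiveBLAzer B/G FRET substrate for 2 h at room temperature.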

Test [10] has the same target. Briefly: qHTS assay to identify small molecule antagonists of the glucocorticoid receptor (GR) signaling pathway (AID 720692; active means well fitted inhibition curve with a large enough effect in the signal ratio in the repeat runs, not every such curve was filed as active; the % refers to the signal ratio). The essentials: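 Fluorescence from cleaved LiveBLAzer B/G FRET substrate reports GRE-driven beta-lactamase in HeLa cells; compounds are tested against 5 nM dexamethasone (final) over 18 h at 37 C, substrate incubation 2 h at room temperature.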

Test [11] in a line: qHTS assay to identify small molecule antagonists of the glucocorticoid receptor (GR) signaling pathway - cell viability counter screen (AID 720693). Further: nearly all actives have a fitted effect of over 55% in size.
A short description of test [12]: qHTS assay for identifying genotoxic compounds that show differential cytotoxicity against isogenic chicken DT40 cell lines with known DNA damage response pathways - wild type cell line (AID 743012). Further: nearly all actives have a fitted effect of over 60% in size. Further: potency means the concentration at half of the fitted maximal effect. The essentials: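 Quantitative HTS on parental DT40 cells: 40 h compound treatment at 37 C/5% CO2, with viability then determined by CellTiter-Glo luminescence. Values serve as the DNA repair-proficient reference for differential cytotoxicity.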

Test [13] can be described thus: qHTS assay for identifying genotoxic compounds that show differential cytotoxicity against isogenic chicken DT40 cell lines with known DNA damage response pathways - Rev3 mutant cell line (AID 743014). Further: nearly all actives have a fitted effect of over 55% in size. Further: potency means the concentration at half of the fitted maximal effect.
A short description of test [14]: qHTS assay for identifying genotoxic compounds that show differential cytotoxicity against isogenic chicken DT40 cell lines with known DNA damage response pathways - Rad54/Ku70 mutant cell line (AID 743015). Further: nearly all actives have a fitted effect of over 60% in size. Further: potency means the concentration at half of the fitted maximal effect.
Test [15] can be described thus: qHTS assay to identify small molecule antagonists of the androgen receptor (AR) signaling pathway - cell viability counter screen (AID 743033; further: nearly all actives have a fitted effect of over 45% in size).
Test [16] deals with Androgen receptor (Homo sapiens) (UniProt P10275). Briefly: qHTS assay to identify small molecule antagonists of the androgen receptor (AR) signaling pathway (AID 743035; active means well fitted inhibition curve with a large enough effect in the signal ratio in the repeat runs, not every such curve was filed as active; the % refers to the signal ratio). In outline: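 Cell line: GeneBLAzer AR-UAS-bla GripTite (HEK293). Stimulus: R1881 added after compound. Exposure: 16 h, 37C, 5% CO2. Readout: LiveBLAzer B/G FRET fluorescence after 2 h at room temperature.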

Test [17] shares this target. The test can be described thus: qHTS assay to identify small molecule agonists of the androgen receptor (AR) signaling pathway using the MDA cell line (AID 743040; further: nearly all actives have a fitted effect of over 20% in size). In outline: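 MDA-kb2 breast carcinoma cells carrying MMTV-luciferase (responsive to AR and GR), plated 5 h then treated 16 h with compounds at 37C, 0% CO2. Read-out was ONE-Glo luminescence after 30 min at room temperature.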

A short description of test [18]: qHTS assay to identify small molecule antagonists of the androgen receptor (AR) signaling pathway using the MDA cell line - cell viability counter screen (AID 743041; further: nearly all actives have a fitted effect of over 45% in size). In outline: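 MDA-kb2 AR-luc cells (MMTV-luciferase, AR/GR responsive) treated with compounds plus R1881 agonist for 16 h at 37C. CellTiter-Fluor added at 15.5 h; fluorescence read after 30 min in the same wells.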

Test [19] has as its target Androgen receptor (Homo sapiens) (UniProt P10275). Briefly: qHTS assay to identify small molecule antagonists of the androgen receptor (AR) signaling pathway using the MDA cell line (AID 743042; further: nearly all actives have a fitted effect of over 55% in size). In outline: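 MDA-kb2 breast carcinoma cells carrying MMTV-luciferase (AR/GR responsive) were co-treated with compounds and the agonist R1881 for 16 h at 37C. Inhibition read as ONE-Glo luminescence; CellTiter-Fluor fluorescence measured in parallel for cytotoxicity.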

Test [20] shares this target. Briefly: qHTS assay to identify small molecule agonists of the androgen receptor (AR) signaling pathway (AID 743036; active means well fitted activation curve with a large enough effect in the signal ratio in the repeat runs, with a control signal flat, not every such curve was filed as active; the % refers to the signal ratio). The essentials:
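Screening used 2,000 AR-bla HEK293 cells per well, treated 16 h at 37C with test compounds in DMSO alongside positive and DMSO-only controls; beta-lactamase activity was then read by LiveBLAzer B/G FRET fluorescence after 2 h at room temperature.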

SMILES strings stand for the structures. Values joined by “and” are separate entries in the source; they are usually repeats but may differ in a detail not shown here. Identical values can stand only once. Records with an inconclusive call do not appear. Active and inactive are the calls of the source. Unless noted, the call rests on the fitted dose curve; in most records, active means well fitted curve in the direction sought with a large enough effect in the repeat runs; inconclusive means weak or mixed curves; inactive means no such curve, though single readings can be large; an effect the other way counts as inactive or inconclusive.

Sequence of Androgen receptor (Homo sapiens) (P10275 whole entry, looked up): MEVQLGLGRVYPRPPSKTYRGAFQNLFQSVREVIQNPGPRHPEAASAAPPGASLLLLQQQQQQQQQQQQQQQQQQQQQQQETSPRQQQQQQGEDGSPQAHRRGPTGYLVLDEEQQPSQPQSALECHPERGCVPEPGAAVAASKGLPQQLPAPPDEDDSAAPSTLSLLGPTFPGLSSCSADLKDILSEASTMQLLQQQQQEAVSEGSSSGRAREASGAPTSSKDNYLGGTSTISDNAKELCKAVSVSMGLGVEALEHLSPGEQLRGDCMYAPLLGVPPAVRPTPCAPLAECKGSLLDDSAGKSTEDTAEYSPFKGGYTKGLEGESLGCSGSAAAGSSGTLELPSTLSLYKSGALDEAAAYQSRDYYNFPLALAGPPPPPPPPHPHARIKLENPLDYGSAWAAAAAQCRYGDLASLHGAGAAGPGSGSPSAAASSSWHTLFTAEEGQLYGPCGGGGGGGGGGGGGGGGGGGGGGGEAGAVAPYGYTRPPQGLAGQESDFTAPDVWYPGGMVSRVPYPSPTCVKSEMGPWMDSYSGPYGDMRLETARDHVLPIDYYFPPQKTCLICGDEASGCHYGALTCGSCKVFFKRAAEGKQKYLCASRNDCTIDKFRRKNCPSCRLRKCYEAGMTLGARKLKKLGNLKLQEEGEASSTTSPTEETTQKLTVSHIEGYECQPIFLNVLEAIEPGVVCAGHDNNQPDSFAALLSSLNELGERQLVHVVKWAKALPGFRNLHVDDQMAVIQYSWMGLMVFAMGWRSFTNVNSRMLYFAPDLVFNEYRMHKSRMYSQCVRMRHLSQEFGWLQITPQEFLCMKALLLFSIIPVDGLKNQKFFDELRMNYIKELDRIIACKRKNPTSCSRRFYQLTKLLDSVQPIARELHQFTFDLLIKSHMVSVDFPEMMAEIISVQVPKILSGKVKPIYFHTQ
Sequence of Glucocorticoid receptor (Homo sapiens) (P04150 whole entry, looked up): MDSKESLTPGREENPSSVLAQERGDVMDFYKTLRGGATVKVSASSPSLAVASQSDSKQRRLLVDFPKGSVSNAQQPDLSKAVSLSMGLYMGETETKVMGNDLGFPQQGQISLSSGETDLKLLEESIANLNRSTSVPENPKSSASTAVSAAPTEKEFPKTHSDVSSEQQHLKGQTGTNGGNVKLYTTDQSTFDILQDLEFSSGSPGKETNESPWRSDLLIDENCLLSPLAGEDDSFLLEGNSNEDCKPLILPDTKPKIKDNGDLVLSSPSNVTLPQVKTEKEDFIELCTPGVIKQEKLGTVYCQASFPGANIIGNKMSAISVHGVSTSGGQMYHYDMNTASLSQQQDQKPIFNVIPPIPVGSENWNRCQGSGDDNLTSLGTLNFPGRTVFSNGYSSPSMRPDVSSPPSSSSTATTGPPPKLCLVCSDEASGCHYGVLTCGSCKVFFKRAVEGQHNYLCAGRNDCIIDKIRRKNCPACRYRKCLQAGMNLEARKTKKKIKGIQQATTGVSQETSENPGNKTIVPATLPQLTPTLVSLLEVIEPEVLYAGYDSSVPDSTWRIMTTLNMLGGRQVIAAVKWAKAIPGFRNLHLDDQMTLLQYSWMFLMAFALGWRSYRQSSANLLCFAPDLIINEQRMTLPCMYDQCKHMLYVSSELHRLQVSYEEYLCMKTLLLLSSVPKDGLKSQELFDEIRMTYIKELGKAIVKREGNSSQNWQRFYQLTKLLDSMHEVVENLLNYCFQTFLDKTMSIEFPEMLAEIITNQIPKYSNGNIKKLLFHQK

In the case of `CC[N+](C)(C)Cc1ccccc1Br`, the Potency entry in test [1], in test [2], in test [3], in [4], in test [5] and in test [7] was “inactive” in each case. Moreover, the Potency entry in test [9], in test [10], in test [11], in [12], in [13] and in test [14] was “inactive” in each case. For the same compound, the Potency entry in test [15], in [16], in [17], in [18] and in test [19] was “inactive” each time. For the same compound, the call in test [6] and in test [8] was inactive.

Consider `CN1[C@@H]2CC[C@H]1CC(OC(c1ccccc1)c1ccccc1)C2` (stereo not given in full), for which the Potency entry in test [1], in test [2], in test [3], in [4], in [5] and in test [7] was “inactive” each time. Moreover, the Potency result in test [9], in test [10], in test [11] and in test [15] was “inactive” throughout. Further, the outcome in test [6] and in test [8] was inactive. In addition, the Potency in test [12] is 5.31 µM (active) and 13.3 µM (active) and 6.68 µM (active); in [13], 5.31 µM (active) and 8.41 µM (active) and 4.22 µM (active); in test [14], 8.41 µM (active) and 23.7 µM (active) and 11.9 µM (active).

With `CC1(C)S[C@@H]2[C@H](NC(=O)Cc3ccccc3)C(=O)N2[C@H]1C(=O)O`, the Potency entry in [1], in test [2], in test [3], in test [4], in test [5] and in [7] was “inactive” in each case. Further, the Potency entry in [9], in [10], in test [11], in [12], in test [13] and in [14] was “inactive” throughout. In addition, the Potency result in [15] and in test [18] was “inactive” throughout. The compound was called inactive in test [6] and in test [8].

For `O=C(O)c1nc(=O)[nH]c(=O)[nH]1`, the Potency entry in test [1], in test [2], in test [3], in [4], in test [5] and in [7] was “inactive” throughout. Besides, the Potency result in [9], in test [10], in test [11], in test [12], in [13] and in [14] was “inactive” throughout. In addition, the Potency entry in test [15], in test [16], in test [20], in test [17], in test [18] and in [19] was “inactive” throughout. The result in test [6] and in test [8] was inactive.

For `Cc1ccccc1`, the Potency entry in [1], in test [2], in test [3], in test [4], in test [5] and in test [7] was “inactive” throughout. The outcome in test [6] and in [8] was inactive.

Regarding `COC(=O)CCC(=O)CN`, the Potency entry in test [1], in test [2], in test [3], in [4], in test [5] and in [7] was “inactive” in each case. Moreover, the Potency entry in test [9], in [10], in test [11], in test [12], in test [13] and in test [14] was “inactive” each time. Besides, the Potency result in test [15] and in test [18] was “inactive” each time. Moreover, the compound was classed as inactive in [6] and in test [8].

For the compound `CCC(C)[C@@H](N)C(=O)O` (stereo not given in full), the Potency entry in [1], in test [2], in [3], in [4], in test [5] and in test [7] was “inactive” in each case. Also, the Potency entry in test [9], in test [10], in test [11], in test [12], in test [13] and in [14] was “inactive” each time. Moreover, the Potency result in test [15] and in test [18] was “inactive” each time. Further, the compound was called inactive in test [6] and in [8].
